Assay results as given in PubChem BioAssay (Tox21).
A number with no mark means an inactive call. Records with an inconclusive call do not appear. Where a call stands in place of a potency, no number is given. Active and inactive are the calls of the source. Unless noted, the call rests on the fitted dose curve.

Key:
[1] = target: Thyrotropin receptor (Homo sapiens) (UniProt P16473); test: qHTS assay to identify small molecule agonists of the thyroid stimulating hormone receptor (TSHR) signaling pathway (AID 1224843); further: nearly all actives have a fitted effect of over 45% in size
Chain of Thyrotropin receptor (Homo sapiens) (P16473 whole entry, looked up): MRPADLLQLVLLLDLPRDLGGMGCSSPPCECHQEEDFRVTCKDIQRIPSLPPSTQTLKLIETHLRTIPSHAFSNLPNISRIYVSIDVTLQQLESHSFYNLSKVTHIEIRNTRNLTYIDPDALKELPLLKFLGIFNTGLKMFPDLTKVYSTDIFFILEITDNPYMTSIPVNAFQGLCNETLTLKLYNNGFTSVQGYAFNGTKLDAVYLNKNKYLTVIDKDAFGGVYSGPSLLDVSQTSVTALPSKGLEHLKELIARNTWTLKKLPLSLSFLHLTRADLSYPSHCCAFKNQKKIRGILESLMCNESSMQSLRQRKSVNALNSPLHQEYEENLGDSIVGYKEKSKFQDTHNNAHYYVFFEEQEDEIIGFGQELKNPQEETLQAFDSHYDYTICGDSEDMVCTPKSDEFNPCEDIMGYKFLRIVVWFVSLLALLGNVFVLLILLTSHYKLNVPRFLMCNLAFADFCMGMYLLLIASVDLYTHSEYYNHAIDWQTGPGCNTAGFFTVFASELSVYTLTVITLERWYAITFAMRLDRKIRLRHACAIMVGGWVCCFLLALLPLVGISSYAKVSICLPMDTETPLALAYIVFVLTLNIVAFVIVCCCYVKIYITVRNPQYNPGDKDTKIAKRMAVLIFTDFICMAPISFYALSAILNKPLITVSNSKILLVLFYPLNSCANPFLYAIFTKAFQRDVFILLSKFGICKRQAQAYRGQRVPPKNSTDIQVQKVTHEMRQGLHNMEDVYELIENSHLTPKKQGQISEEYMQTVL
In short: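 Agonist activity read as cAMP rise via d2/cryptate HTRF competition, 1 h room-temperature detection, in HEK293 cells expressing TSHR. Fifteen-point titrations, each run in triplicate, with a 30 min room-temperature incubation beforehand.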

[2] = qHTS assay to identify small molecule agonists of the hypoxia (HIF-1) signaling pathway - cell viability counter screen (AID 1224844); further: nearly all actives have a fitted effect of over 50% in size
In short: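 Same wells as the HIF-1 reporter screen; ME-180 cells carrying HRE-bla, 17 hr treatment at 37C; CellTiter-Glo luminescence read after 30 min at room temperature.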

[3] = qHTS assay to identify small molecule agonists of H2AX (AID 1224845; active means well fitted activation curve with a large enough effect in the signal ratio in the repeat runs, not every such curve was filed as active; the % refers to the signal ratio; further: potency means the concentration at half of the fitted maximal effect)
In short: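 Phospho-H2AX Ser139 measured by HTRF (ex 320 nm; em 665 and 620 nm) after 24 hr antibody incubation. Compounds, 15 concentrations, 0.76% DMSO, were applied to CHO-K1 cells for 3hr at 37C before lysis.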

[4] = qHTS assay to identify small molecule agonists of the hypoxia (HIF-1) signaling pathway (AID 1224846; active means well fitted activation curve with a large enough effect in the signal ratio in the repeat runs, not every such curve was filed as active; the % refers to the signal ratio)
In short: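 In ME-180 cells bearing an HRE-bla construct, 17 h treatment with DMSO-dissolved compounds at 37C was followed by CCF4-AM loading to quantify reporter induction.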

[5] = qHTS assay to identify small molecule agonists of H2AX - cell viability counter screen (AID 1224847);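 further: wild-type CHO-K1 cells; top concentration of the series differs between compounds; nearly all actives have a fitted effect of over 30% in size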
In short: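 Cells plated first: CHO-K1, 1000 per well in 10% FBS medium, incubated overnight at 37C. Then 15-point compound titration added (final DMSO 0.76%) for 3 hr. Finally CellTiter-Glo added and luminescence read.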

[6] = qHTS assay to identify small molecule antagonists of the estrogen related receptor (ERR) signaling pathway from Tox21 library (AID 1224848; active means well fitted curve in the direction sought with a large enough effect in the repeat runs; an effect the other way counts as inactive or inconclusive; further: nearly all actives have a fitted effect of over 50% in size; further: potency means the concentration at half of the fitted maximal effect)
In short: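 Luciferase luminescence (ONE-Glo, 30 min room temperature) was the read-out. Cells of the NTP-supplied ERR line, 2,000 per well, were given 6 h at 37 C before compound addition in DMSO and 18 h exposure at 37 C.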

[7] = qHTS assay to identify small molecule agonists of the estrogen related receptor (ERR) signaling pathway from Tox21 library (AID 1224849); conditions: ERR reporter cell line, ONE-Glo luciferase, 18 h; at 92.4 µM (top of the series) unless noted; further: nearly all actives have a fitted effect of over 15% in size
In short: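 Reporter cells (ERR, NTP source) treated with Tox21 10K compounds 18 h, 37 C. Readout: ONE-Glo luminescence, 30 min RT.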

[8] = qHTS RealTime-Glo MT Cell Viability Assay in HepG2 cells - 24 hour (AID 1224867; active means well fitted curve in the direction sought with a large enough effect in the repeat runs; an effect the other way counts as inactive or inconclusive; further: nearly all actives have a fitted effect of over 50% in size)
In short: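 Viability was tracked continuously by NanoLuc luminescence from prosubstrate reduced by living HepG2 cells, at successive time points over 40 h of compound exposure. Cells with reagent were preincubated 5 h at 37 °C before compound addition.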

[9] = qHTS RealTime-Glo MT Cell Viability Assay in HEK293 cells - 32 hour (AID 1224868; active means well fitted curve in the direction sought with a large enough effect in the repeat runs; an effect the other way counts as inactive or inconclusive; further: nearly all actives have a fitted effect of over 50% in size; further: potency means the concentration at half of the fitted maximal effect; on activity change, negative = cytotoxic: top concentration of the series differs between compounds)
In short: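 Viability tracked continuously by luminescence as live cells reduce a prosubstrate for NanoLuc; HEK293 cells preincubated 5 h, compound-treated at 37 C, and read at 0, 8, 16, 24, 32 and 40 h.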

[10] = A CellTox Green Cytotoxicity Assay to monitor cytotoxicity in HEK293 cells - 0 hour (AID 1224869; active means well fitted curve in the direction sought with a large enough effect in the repeat runs; an effect the other way counts as inactive or inconclusive; further: nearly all actives have a fitted effect of over 50% in size)
In short: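 Homogeneous no-lysis format: HEK293 cell suspension mixed with CellTox Green reagent, seeded, incubated 5 h at 37 C/5% CO2, then dosed by pintool with compound in DMSO.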

SMILES	Potency [1]	Potency [2]	Potency [3]	outcome [4]	Potency [5]	Potency [6]	activity change, positive = activation [7]	Potency [8]	Potency [9]	Potency [10]	activation [1]	activity change, negative = cytotoxicity [2]	activation (H2AX phosphorylation) [3]	activation [4]	activity change, negative = cytotoxicity [5]	activity change, negative = cytotoxicity [8]	activity change, negative = cytotoxic [9]
COC(=O)c1cc(Cl)ccc1NS(=O)(=O)C(F)(F)F	inactive	inactive	inactive	inactive	inactive	inactive	6.47% [at 42.5 µM]	inactive	inactive	inactive							
C=CC(C)(O)CCCC(C)CCCC(C)CCCC(C)C (configuration not stated)	inactive	inactive	inactive	inactive	inactive	inactive	-0.948%	inactive	inactive	inactive							
CC1(C)O[C@@H]2C[C@H]3[C@@H]4CCC5=CC(=O)C=C[C@]5(C)[C@H]4[C@@H](O)C[C@]3(C)[C@]2(C(=O)CO)O1	inactive	inactive	inactive	inactive	inactive	inactive	-2.7% [at 42.5 µM]	inactive	inactive	inactive							
CC1CC(O)CC(C)(C)C1 (configuration not stated)	inactive	inactive	inactive	inactive	inactive	inactive	-6.05%	inactive	inactive								
NC(=O)Nc1ccc(Cl)cc1	inactive	inactive	inactive	inactive	inactive	inactive	0.227%	inactive	inactive	inactive							
N#C[C@@H]1C[C@@H]2C[C@@H]2N1C(=O)[C@@H](N)C12CC3CC(CC(O)(C3)C1)C2	inactive	inactive	inactive	inactive	inactive	inactive	0.254% [at 42.5 µM]	inactive	inactive	inactive							
O=C(CCC1CCN(Cc2ccccc2)CC1)c1ccc2c(c1)NCCCC2	inactive	inactive	inactive	inactive	inactive	18.8 µM (active)	-36% [at 42.5 µM]	inactive	8.49 µM (active)	inactive							
NC(=O)N(O)[C@@H]1C=C[C@H](Oc2cccc(Oc3ccc(F)cc3)c2)C1	inactive	inactive	inactive	inactive	inactive	inactive	-15%	inactive	17.4 µM (active)	inactive							
Cc1nc2ccccc2s1	inactive	inactive	inactive	inactive	inactive	inactive	1.14%	inactive	inactive	inactive							
CC(C)(C)C(=O)O	inactive	inactive	inactive	inactive	inactive	inactive	3.7%	inactive	inactive	inactive							
CC1=CC(=O)CC(C)(C)C1(O)/C=C/C(C)=C\C(=O)O (configuration not stated)	inactive	inactive	inactive	inactive	inactive	inactive	4.36%	inactive	inactive								
CCCCCCCCSCCO	inactive	inactive	inactive	inactive	inactive	inactive	-3.95%	inactive	inactive	inactive							
CC#N	inactive	inactive	inactive	inactive	inactive	inactive	6.68%	inactive	inactive	inactive							
CC(=O)CC(c1ccc([N+](=O)[O-])cc1)c1c(O)c2ccccc2oc1=O (configuration not stated)	inactive	inactive	inactive	inactive	inactive	inactive	-11.1% [at 42.5 µM]	inactive	inactive	inactive							
CN1Cc2cc(C(=O)N3CCC(C4CCNCC4)CC3)ccc2N[C@@H](CC(=O)O)C1=O	inactive	inactive	inactive	inactive	inactive	inactive	7.88% [at 42.5 µM]	inactive	inactive	inactive							
CCCCC(CC)CNCC(CC)CCCC (configuration not stated)	inactive	inactive	inactive	inactive	inactive	inactive	4.2%	inactive	inactive	inactive							
CNC(=O)N(c1ccccc1)c1ccccc1	inactive	inactive	inactive	inactive	inactive	inactive	-5.23%	inactive	inactive	inactive							
CC1(C)C(=O)N(Br)C(=O)N1Cl	inactive	inactive	inactive	inactive	inactive	inactive	1.48%	inactive	inactive	inactive							
CCOC(=O)c1ccccc1OC	inactive	inactive	inactive	inactive	inactive	inactive	-0.575%	inactive	inactive	inactive							
CCCC(=O)O[C@]1(C(=O)COC(=O)CC)CC[C@H]2[C@@H]3CCC4=CC(=O)CC[C@]4(C)[C@H]3[C@@H](O)C[C@@]21C											-3.04% [at 19 µM]	-1.64% [at 15.8 µM]	-1.56% [at 31.6 µM]	-2.77% [at 15.8 µM]	1.02% [at 31.6 µM]	1.66% [at 15.8 µM]	-2.43% [at 15.8 µM]
Nc1nc(Cl)nc2c1ncn2[C@@H]1O[C@H](CO)[C@@H](O)[C@@H]1F	inactive	inactive	1.56 µM (active)	inactive	inactive			inactive	4.77 µM (active)								
